# Experimental data taken from PubChem BioAssay (NCI).
# This is part of a sample that, as a whole, favours compounds with a hit. Of some 83,000 tested, about 20% had one in any assay.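 Single-concentration screen, 48 h exposure, 96-well plates. Endpoint: percent growth. Below 10 = active.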 Values without a mark were called inactive. Calls of active or inactive are those of the source.
# Columns and labels:
# Assay in all cases: NCI-60 one-dose screen, 48 h (100 = growth as untreated, 0 = no growth, -100 = all killed)
# Conditions in all cases: 10 µM unless noted
# SR leukemia = tested on: SR leukemia
# RPMI-8226 leukemia = tested on: RPMI-8226 leukemia
# OVCAR-8 ovarian = tested on: OVCAR-8 ovarian
# OVCAR-5 ovarian = tested on: OVCAR-5 ovarian
# OVCAR-4 ovarian = tested on: OVCAR-4 ovarian
# SK-OV-3 ovarian = tested on: SK-OV-3 ovarian
# IGROV1 ovarian = tested on: IGROV1 ovarian
# OVCAR-3 ovarian = tested on: OVCAR-3 ovarian
# HS 578T breast = tested on: HS 578T breast
# NCI/ADR-RES ovarian = tested on: NCI/ADR-RES ovarian
SMILES,growth (SR leukemia),growth (RPMI-8226 leukemia),growth (OVCAR-8 ovarian),growth (OVCAR-5 ovarian),growth (OVCAR-4 ovarian),growth (SK-OV-3 ovarian),growth (IGROV1 ovarian) [%],growth (OVCAR-3 ovarian),growth (HS 578T breast),growth (NCI/ADR-RES ovarian) [%]
COC(=O)c1c(C(=O)OC)c2ccc3c4ccccc4ccc3n2c1C(=O)OC,94.6%,104%,107%,106%,100%,109%,114,75.8%,92.7%,112
Cc1ccc(S(=O)(=O)N(CCn2ccnc2[N+](=O)[O-])CCn2ccnc2[N+](=O)[O-])cc1,94.2%,102%,101%,103%,107%,109%,109,124%,103%,104
CC(C)(C)C(=O)c1c2c(c3ccc4c5ccccc5ccc4n13)C(=O)c1ccccc1C2=O,85.5%,96.6%,96.3%,116%,71.2%,118%,95.7,94.4%,100%,95.5
CCCCNc1ccc2c3c(cccc13)C(=O)N(NCC(O)COc1ccc3c(C)cc(=O)oc3c1)C2=O (stereo unspecified),70.2%,69.3%,91.2%,106%,74.6%,99.4%,78.9,87.8%,80.7%,85.8
CS(=O)(=O)Nc1cccc(-n2cnc3cc(-c4ccc(O)cc4)ccc32)c1,32.1%,27.2%,30.8%,56%,67.1%,35.6%,57.7,30.7%,40.8%,29.8
O=C1Nc2cc(-c3ccc(NS(=O)(=O)c4ccc([N+](=O)[O-])cc4)cc3)ccc2/C1=C/c1ccc[nH]1,12.9%,13.5%,7.53% (active),27.5%,6.68% (active),-16.9% (active),39.2,-29.4% (active),41.6%,24.4
Cc1cc(=O)oc2cc(OCC(O)CNN3C(=O)c4cccc5c(N6CCN(C)CC6)ccc(c45)C3=O)ccc12 (stereo unspecified),81.1%,97.4%,91.4%,112%,99.1%,116%,109,103%,87.4%,89.4
COc1cc(C2CC(c3cc(OC)c(OC)c(OC)c3)=Nc3c(N)nc(N)nc3N2)ccc1Oc1nc(Nc2ccc(F)cc2)nc(N(C)C)n1 (stereo unspecified),-7.88% (active),33.9%,59%,105%,49.2%,107%,70.8,74.2%,48.2%,66.4
COc1ccc2[nH]c(=O)c(CSc3ccccc3Nc3nccc(-c4ccc(C(F)(F)F)cc4)n3)cc2c1,-16.8% (active),4.65% (active),32.4%,75.9%,39.2%,81.7%,59.8,22.1%,42.5%,10.5
CCCCCCCCc1ccc(C(=O)Nc2cccc(O)c2)cc1,29.8%,35%,83%,100%,78.8%,109%,–,91.2%,81.4%,59
CC(C)C[C@H](NC(=O)CNC(=O)C[C@H]1O[C@@H]2OC3(C)CC[C@H]4[C@H](C)CC[C@@H]([C@H]1C)[C@@]24O3)B(O)O,9.06% (active),-11% (active),4.17% (active),-32.6% (active),18.9%,25.7%,–,-33.1% (active),-5.03% (active),92.6
CCCN(CCC)S(=O)(=O)c1ccc(C(=O)O)cc1.CCCN(CCC)S(=O)(=O)c1ccc(C(=O)O)cc1.[Cl][Pt+2][Cl].[NH2-].[NH2-],3.39% (active),12.3%,39.7%,24.5%,35.4%,18.8%,–,0.454% (active),80.8%,101
COc1ccc2[nH]c(O)c(N=NC(=O)c3ccc4nc(-c5ccc(Cl)cc5)[nH]c4c3)c2c1,34.2%,103%,48.4%,72.1%,48.9%,90.8%,–,71.8%,37.7%,116
